The values that follow come from PubChem BioAssay (NCI).

Values joined by “and” are separate entries in the source; they are usually repeats but may differ in a detail not shown here. Equal entries are not always repeated. The panel holds about 83,000 compounds, 20% with a hit somewhere; the sample as a whole holds those more often.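 For each line, cells grew in 96-well plates with the test compound present at a single concentration for 48 hours.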 Unmarked numbers belong to inactive results. Active and inactive are the calls of the source. Rule for the calls: active = growth percent below 10; inactive = the rest.

Test systems include DU-145 prostate; K-562 leukemia; MALME-3M melanoma; MDA-MB-231 breast; RXF 393 renal; SF-268 CNS; SF-295 CNS; SF-539 CNS; UACC-257 melanoma; M14 melanoma; HCT-15 colon; HT29 colon; SNB-75 CNS; SNB-19 CNS; SK-MEL-5 melanoma; UACC-62 melanoma; LOX IMVI melanoma; SK-MEL-28 melanoma.
Holding throughout (test): NCI-60 one-dose screen, 48 h (100 = growth as untreated, 0 = no growth, -100 = all killed)
The subject of a further assay is U251 CNS. To be noted: 10 µM unless noted.
The next assay has as its system PC-3 prostate. To be noted: 10 µM unless noted.

With `C1=C(c2ccccc2)C(c2ccc(OCCN3CCCCC3)cc2)Oc2ccccc21` (configuration not stated), the growth in the assay on DU-145 prostate (10 µM unless noted) was 77.1%; with K-562 leukemia (10 µM unless noted), 10.8%; in the assay on MALME-3M melanoma (10 µM unless noted), 2.37% (active); in the assay with MDA-MB-231 breast (10 µM unless noted), 48.4%; with RXF 393 renal (10 µM unless noted), 20.4%; in the assay with SF-268 CNS (10 µM unless noted), 62.2%. Moreover, the growth in the assay with SF-295 CNS (10 µM unless noted) was 52.7%; in the assay with SF-539 CNS (10 µM unless noted), 71.8%; in the assay on UACC-257 melanoma (10 µM unless noted), -40.6% (active); in the assay with M14 melanoma (10 µM unless noted), -58% (active); with HCT-15 colon (10 µM unless noted), 23.2%; in the assay on HT29 colon (10 µM unless noted), 1.98% (active). For the same compound, the growth with SNB-75 CNS (10 µM unless noted) is 56.5%; in the assay with SNB-19 CNS (10 µM unless noted) it was 53.7%; in the assay with U251 CNS it was 38.2%; with PC-3 prostate, 60.6%; with SK-MEL-5 melanoma (10 µM unless noted), -95.5% (active); in the assay on UACC-62 melanoma (10 µM unless noted) it was -41% (active). Also, the growth in the assay on LOX IMVI melanoma (10 µM unless noted) is -76.9% (active); in the assay on SK-MEL-28 melanoma (10 µM unless noted), -51.2% (active).
Consider `CC(C)c1ccc2nc3ccc(C(=O)NCCN4CCN(c5ccccc5)CC4)cn3c(=O)c2c1`, for which the growth is 80% with DU-145 prostate (10 µM unless noted); 45.1% with K-562 leukemia (10 µM unless noted); 48.3% in the assay with MALME-3M melanoma (10 µM unless noted); 59.3% in the assay on MDA-MB-231 breast (10 µM unless noted); 3.14% (active) with RXF 393 renal (10 µM unless noted); 72.9% in the assay on SF-268 CNS (10 µM unless noted). Besides, the growth in the assay on SF-295 CNS (10 µM unless noted) was 23.1%; with SF-539 CNS (10 µM unless noted), 40.8%; in the assay on UACC-257 melanoma (10 µM unless noted), 60.2%; with M14 melanoma (10 µM unless noted), 63.8%; in the assay on HCT-15 colon (10 µM unless noted), 44.5%; in the assay with HT29 colon (10 µM unless noted) it was 38.8%. Moreover, the growth was 60.4% with SNB-75 CNS (10 µM unless noted); 78.8% in the assay on SNB-19 CNS (10 µM unless noted); 38.2% in the assay with U251 CNS; 56.3% with PC-3 prostate; -25.3% (active) in the assay with SK-MEL-5 melanoma (10 µM unless noted); 62% in the assay on UACC-62 melanoma (10 µM unless noted). Further, the growth was 56.1% with LOX IMVI melanoma (10 µM unless noted) and 69.7% in the assay on SK-MEL-28 melanoma (10 µM unless noted).
For `Cc1ccc(C(=Nc2ccccc2)N=P(c2ccccc2)(c2ccccc2)c2ccccc2)cc1`, the growth in the assay on DU-145 prostate (10 µM unless noted) is -0.576% (active); in the assay with K-562 leukemia (10 µM unless noted) it was 15.6%; with MALME-3M melanoma (10 µM unless noted), -67.8% (active); in the assay with MDA-MB-231 breast (10 µM unless noted), -41% (active); in the assay with RXF 393 renal (10 µM unless noted) it was -23.3% (active); in the assay on SF-268 CNS (10 µM unless noted), -0.449% (active). The growth was -93.4% (active) in the assay on SF-295 CNS (10 µM unless noted); -42.9% (active) with SF-539 CNS (10 µM unless noted); -17.3% (active) in the assay on UACC-257 melanoma (10 µM unless noted); -79% (active) in the assay with M14 melanoma (10 µM unless noted); 2.78% (active) in the assay with HCT-15 colon (10 µM unless noted); 2.74% (active) in the assay on HT29 colon (10 µM unless noted). Besides, the growth with SNB-75 CNS (10 µM unless noted) was 15.6%; in the assay with SNB-19 CNS (10 µM unless noted) it was -15.8% (active); in the assay with U251 CNS, -7.18% (active); with PC-3 prostate it was -31.5% (active); with SK-MEL-5 melanoma (10 µM unless noted), -96.6% (active); with UACC-62 melanoma (10 µM unless noted), -78.5% (active). The growth in the assay on LOX IMVI melanoma (10 µM unless noted) was -82.9% (active); in the assay with SK-MEL-28 melanoma (10 µM unless noted) it was -48.6% (active).
For the compound `CCOC(=O)/C(=C\c1ccc(-c2ccccc2)cc1)C(C)=O`, the growth in the assay on DU-145 prostate (10 µM unless noted) is 99.3%; in the assay with K-562 leukemia (10 µM unless noted), 101%; with MALME-3M melanoma (10 µM unless noted) it was 87.1%; in the assay on MDA-MB-231 breast (10 µM unless noted) it was 112%; with RXF 393 renal (10 µM unless noted) it was 95.6%; with SF-268 CNS (10 µM unless noted) it was 91%. Moreover, the growth in the assay with SF-295 CNS (10 µM unless noted) was 102%; with SF-539 CNS (10 µM unless noted), 98%; in the assay on UACC-257 melanoma (10 µM unless noted), 120%; in the assay with M14 melanoma (10 µM unless noted), 94.7%; in the assay with HCT-15 colon (10 µM unless noted) it was 94.5%; in the assay with HT29 colon (10 µM unless noted), 104%. The growth in the assay on SNB-75 CNS (10 µM unless noted) is 88%; in the assay on SNB-19 CNS (10 µM unless noted), 99.9%; in the assay on U251 CNS, 103%; in the assay on PC-3 prostate, 107%; in the assay with SK-MEL-5 melanoma (10 µM unless noted), 98.7%; with UACC-62 melanoma (10 µM unless noted) it was 94.6%. The results for the growth in the assay with LOX IMVI melanoma (10 µM unless noted) and with SK-MEL-28 melanoma (10 µM unless noted) were 98.4% and 99.1%, respectively.
Regarding `Cn1c2c(c3ccccc31)CCN1C[C@@H]3CCCC[C@H]3C[C@@H]21`, the growth is -49% (active) in the assay on DU-145 prostate (10 µM unless noted); 12.9% in the assay on K-562 leukemia (10 µM unless noted); 3.28% (active) in the assay with MALME-3M melanoma (10 µM unless noted); 28.5% with MDA-MB-231 breast (10 µM unless noted); -24.4% (active) in the assay with RXF 393 renal (10 µM unless noted); 16.1% with SF-268 CNS (10 µM unless noted). Also, the growth in the assay on SF-295 CNS (10 µM unless noted) is -30.1% (active); in the assay with SF-539 CNS (10 µM unless noted) it was -1.74% (active); in the assay with UACC-257 melanoma (10 µM unless noted), 55.4%; with M14 melanoma (10 µM unless noted), -59.3% (active); in the assay on HCT-15 colon (10 µM unless noted), 9.14% (active); with HT29 colon (10 µM unless noted) it was 1.8% (active). The growth with SNB-75 CNS (10 µM unless noted) was -21.7% (active); in the assay on SNB-19 CNS (10 µM unless noted), 18.3%; with U251 CNS it was 19.8%; in the assay on PC-3 prostate, 23%; in the assay with SK-MEL-5 melanoma (10 µM unless noted), -16.1% (active); in the assay with UACC-62 melanoma (10 µM unless noted), 18.4%. Moreover, the growth with LOX IMVI melanoma (10 µM unless noted) was 15.6%; in the assay on SK-MEL-28 melanoma (10 µM unless noted) it was 31.1%.
For `O=C(O)c1c(Cl)c(Cl)c(Cl)c(Cl)c1-c1c2cc(I)c(=O)c(I)c-2oc2c(I)c(O)c(I)cc12`, the growth is 93.5% and 95.2% and 112% with DU-145 prostate (10 µM); 59% with DU-145 prostate (100 µM); 112% and 113% and 92.3% in the assay on K-562 leukemia (10 µM); -33.1% (active) in the assay with K-562 leukemia (100 µM); 110% and 56.4% with MALME-3M melanoma (10 µM); -11.9% (active) with MALME-3M melanoma (100 µM). The growth in the assay on MDA-MB-231 breast (10 µM) was 94.7% and 102% and 104%; with MDA-MB-231 breast (100 µM), -39.7% (active); in the assay with RXF 393 renal (10 µM), 92.5% and 90.9% and 57.7%; in the assay on RXF 393 renal (100 µM) it was -78.9% (active); with SF-268 CNS (10 µM), 88.2% and 78.4% and 96.9%; in the assay on SF-268 CNS (100 µM), 19.8%. The growth was 100% and 98.8% and 96.3% with SF-295 CNS (10 µM); 15.3% in the assay with SF-295 CNS (100 µM); 95.4% and 96.5% and 77.9% in the assay with SF-539 CNS (10 µM); -67.5% (active) in the assay on SF-539 CNS (100 µM); 115% and 117% and 90.6% in the assay on UACC-257 melanoma (10 µM); 22.9% with UACC-257 melanoma (100 µM). The growth in the assay on M14 melanoma (10 µM) is 104% and 95.6% and 119%; in the assay with M14 melanoma (100 µM), 69.7%; in the assay on HCT-15 colon (10 µM), 101% and 107% and 90.1%; in the assay on HCT-15 colon (100 µM), 22.9%; in the assay on HT29 colon (10 µM), 105% and 104% and 95.2%; with HT29 colon (100 µM), 39.2%. The growth is 108% and 91.1% and 49.5% in the assay with SNB-75 CNS (10 µM); 26% in the assay with SNB-75 CNS (100 µM); 100% and 98.4% and 97.9% in the assay with SNB-19 CNS (10 µM); -47.9% (active) with SNB-19 CNS (100 µM); 98.5% and 95.3% and 97.7% in the assay on U251 CNS; 107% and 110% and 96.1% in the assay on SK-MEL-5 melanoma (10 µM). The growth in the assay with SK-MEL-5 melanoma (100 µM) was 22.1%; with UACC-62 melanoma (10 µM), 98.8% and 107% and 96.1%; in the assay on UACC-62 melanoma (100 µM) it was -41.3% (active); with LOX IMVI melanoma (10 µM) it was 98.6% and 92% and 87.7%; in the assay with LOX IMVI melanoma (100 µM), -76.1% (active); in the assay on SK-MEL-28 melanoma (10 µM), 105% and 327% and 108%. The growth in the assay with SK-MEL-28 melanoma (100 µM) was -55.7% (active).
